Results reported in the supplement of paper PMC8728848.
The sample as a whole holds a higher share of the strongest signals than the screen did.

Legend:
Assay in all cases: glycan array binding signal (z-score within array); higher = stronger binding
Conditions in all cases: glycan notation: IUPAC condensed, linker removed
[1] = biological target: Fuc(a1-2)Gal(b1-3)GlcNAc(b1-2)Man(a1-3)[Fuc(a1-2)Gal(b1-3)GlcNAc(b1-2)Man(a1-6)]Man(b1-4)GlcNAc(b1-4)[Fuc(a1-6)]GlcNAc
Procedure, shortened: (§1)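 Glycan array data were curated from 3228 arrays in the Consortium for Functional Glycomics database and kept only where the protein sequence was available. Glycan names were converted to IUPAC-condensed notation, and columns mapping to the same glycan were averaged. The binding signal is a within-array Z-score, averaged across arrays of the same protein sequence at different concentrations or buffers and across linkers. Negative Z-scores can be read as non-binding.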

[2] = biological target: Fuc(a1-2)Gal(b1-3)GlcNAc(b1-3)[Gal(b1-4)GlcNAc(b1-6)]Gal(b1-4)Glc
Procedure, shortened: as §1

[3] = biological target: Fuc(a1-2)Gal(b1-3)[Fuc(a1-4)]GlcNAc
Procedure, shortened: as §1

[4] = biological target: Fuc(a1-2)Gal(b1-3)[Fuc(a1-4)]GlcNAc(b1-2)Man(a1-3)[Fuc(a1-2)Gal(b1-3)[Fuc(a1-4)]GlcNAc(b1-2)Man(a1-3)]Man(b1-4)GlcNAc(b1-4)GlcNAc
Procedure, shortened: as §1

[5] = biological target: Fuc(a1-2)Gal(b1-4)GlcNAc(b1-6)GalNAc
Procedure, shortened: as §1

[6] = biological target: Fuc(a1-2)Gal3S(b1-4)GlcNAc
Procedure, shortened: as §1

[7] = biological target: Fuc(a1-2)[Gal(a1-3)]Gal(b1-3)GalNAc(b1-3)Gal(a1-4)Gal(b1-4)Glc
Procedure, shortened: as §1

[8] = biological target: Fuc(a1-2)[Gal(a1-3)]Gal(b1-3)GlcNAc
Procedure, shortened: as §1

[9] = biological target: Fuc(a1-2)[Gal(a1-3)]Gal(b1-3)GlcNAc(b1-6)GalNAc
Procedure, shortened: as §1

[10] = biological target: Fuc(a1-2)[Gal(a1-3)]Gal(b1-4)[Fuc(a1-3)]GlcNAc(b1-3)GalNAc
Procedure, shortened: as §1

[11] = biological target: Fuc(a1-3)[Gal(b1-4)]GlcNAc(b1-2)Man(a1-3)[Fuc(a1-3)[Gal(b1-4)]GlcNAc(b1-2)Man(a1-6)]Man(b1-4)GlcNAc(b1-4)GlcNAc
Procedure, shortened: as §1

[12] = biological target: Fuc(a1-3)[Gal(b1-4)]GlcNAc(b1-3)Gal(b1-4)[Fuc(a1-3)]GlcNAc
Procedure, shortened: as §1

[13] = biological target: Fuc(a1-3)[Gal(b1-4)]GlcNAc(b1-6)GalNAc
Procedure, shortened: as §1

[14] = biological target: Fuc(a1-3)[Gal(b1-4)]GlcNAc6S
Procedure, shortened: as §1

[15] = biological target: Gal(a1-3)Gal(b1-3)GlcNAc(b1-6)GalNAc
Procedure, shortened: as §1

[16] = biological target: Gal(a1-3)Gal(b1-4)GlcNAc(b1-2)Man(a1-3)[Gal(a1-3)Gal(b1-4)GlcNAc(b1-2)Man(a1-6)]Man(b1-4)GlcNAc(b1-4)GlcNAc
Procedure, shortened: as §1

[17] = biological target: Gal(b1-3)GlcNAc(b1-2)Man(a1-3)[Gal(b1-3)GlcNAc(b1-2)Man(a1-6)]Man(b1-4)GlcNAc(b1-4)GlcNAc
Procedure, shortened: as §1

[18] = biological target: Gal(b1-3)GlcNAc(b1-2)Man(a1-3)[Gal(b1-3)GlcNAc(b1-2)Man(a1-6)]Man(b1-4)GlcNAc(b1-4)[Fuc(a1-6)]GlcNAc
Procedure, shortened: as §1

[19] = biological target: Gal(b1-3)GlcNAc(b1-3)Gal(b1-4)GlcNAc
Procedure, shortened: as §1

[20] = biological target: Gal(b1-3)GlcNAc(b1-3)Gal(b1-4)GlcNAc(b1-2)Man(a1-3)[Gal(b1-3)GlcNAc(b1-3)Gal(b1-4)GlcNAc(b1-2)Man(a1-6)]Man(b1-4)GlcNAc(b1-4)GlcNAc
Procedure, shortened: as §1

[21] = biological target: Gal(b1-3)GlcNAc(b1-6)Gal(b1-4)GlcNAc
Procedure, shortened: as §1

[22] = biological target: Gal(b1-3)GlcNAc(b1-6)[Gal(b1-3)]GalNAc
Procedure, shortened: as §1

[23] = biological target: Gal(b1-3)[Fuc(a1-4)]GlcNAc(b1-6)GalNAc
Procedure, shortened: as §1

[24] = biological target: Gal(b1-4)GlcNAc(b1-3)Gal(b1-3)GalNAc
Procedure, shortened: as §1

[25] = biological target: Gal(b1-4)GlcNAc(b1-3)Gal(b1-4)GlcNAc(b1-2)Man(a1-3)[Gal(b1-4)GlcNAc(b1-3)Gal(b1-4)GlcNAc(b1-2)Man(a1-6)]Man(b1-4)GlcNAc(b1-4)GlcNAc
Procedure, shortened: as §1

[26] = biological target: Gal(b1-4)GlcNAc(b1-3)Gal(b1-4)GlcNAc(b1-2)Man(a1-3)[Gal(b1-4)GlcNAc(b1-3)Gal(b1-4)GlcNAc(b1-2)Man(a1-6)]Man(b1-4)GlcNAc(b1-4)[Fuc(a1-6)]GlcNAc
Procedure, shortened: as §1

B1: PX9937B-bvu-524-33-524 (Bacteroides vulgatus) (protein)
chain: GTAYWKNPDQFTAFNTGLHALLREKSYNFFLLGEPRADIYGDNPIGGEASQGMERLPFNTINKENVGISNYGDMYKIINQINQMIAKTTETTILTEATQNYYLGEAYGMRAYLYFHLLRSWGDVVLYLDYTEGQNLDLSNITKGVSPATEVMEQIKKDIQASENAFGSDYSFKLGRHFWSAAATQMLKGEAYLWSGRQMNGGNSDYTIAKNAFENVKKADVGLVTSSFKDIFSFENKKNKEMIFTIHNGKDEYEMWGGYYRMRLIPAQDKMVKIYCDENGNSFVGTPDAQLNGLTQLQVRREFYFKGFRNNDTRWTTSLKAVYKKDAQGVVSYFGPITYKFQGTMLEGGSTRSFLDDFPIYRYADCLLQLAMAKVLLGEDPTEEINAVRERAYGSKYFNEHKAEIAYPNDNDPEFYTDNKWMKPDNAGALEAILKERLREFMFEGKRWYDIRLLGWDYVHQYSSAEQSRLLWPIDAGTLTNNSALKQTPGYE
- glycan array binding signal (z-score) [1]: -0.232
- glycan array binding signal (z-score) [2]: -0.284
- glycan array binding signal (z-score) [3]: -0.457
- glycan array binding signal (z-score) [4]: -0.154
- glycan array binding signal (z-score) [5]: -0.136
- glycan array binding signal (z-score) [6]: -0.476
- glycan array binding signal (z-score) [7]: 0.046
- glycan array binding signal (z-score) [8]: -0.275
- glycan array binding signal (z-score) [9]: -0.124
- glycan array binding signal (z-score) [10]: -0.416
- glycan array binding signal (z-score) [11]: 1.23
- glycan array binding signal (z-score) [12]: -0.277
- glycan array binding signal (z-score) [13]: 2.69
- glycan array binding signal (z-score) [14]: 0.219
- glycan array binding signal (z-score) [15]: 6.13
- glycan array binding signal (z-score) [16]: 2.91
- glycan array binding signal (z-score) [17]: -0.057
- glycan array binding signal (z-score) [18]: 0.088
- glycan array binding signal (z-score) [19]: -0.228
- glycan array binding signal (z-score) [20]: 12.8
- glycan array binding signal (z-score) [21]: -0.085
- glycan array binding signal (z-score) [22]: 7.68
- glycan array binding signal (z-score) [23]: -0.019
- glycan array binding signal (z-score) [24]: -0.08
- glycan array binding signal (z-score) [25]: 2.05
- glycan array binding signal (z-score) [26]: 1.48
